Molecules are shown by their SMILES. In all, about 68,000 compounds went through this assay and about 2,700 (4%) showed an effect of 50% or more. Shown is part of a subset that was picked to be rich in strong results.

The test system of the experiment is Plasmodium berghei. In words: Screen against P. berghei liver stage (PbLuc), transformed with Luciferase, at 2uM. The experiment is classed as functional, HepG2. Particulars: tested at 2 uM.
`CN1CCOC[C@H]1c1nc(-c2cccnc2)c[nH]1`: the INHIBITION is given as 5.77%. Turning to `COc1ccc(C(=O)NCc2ccco2)nn1`, the INHIBITION stood at 65.1%. Take `COc1cccc(CC(=O)N2CCc3ncnc(NC(C)C)c3CC2)c1`: the INHIBITION was 2.71%. Take `CCN(CC)CCN(C)c1nc(-c2ccc(Cl)cc2)nc2c1CNC2`: the INHIBITION is 81.59%. For `CCc1c(C)nc2cc(C3CCN(Cc4ccc(F)cc4)C3)nn2c1O` (configuration not stated), the INHIBITION was 40.31%. The same measure for `CC(NC(=O)NCCCNS(C)(=O)=O)c1ccncc1` (configuration not stated): 9.9%. With `CN(Cc1cnn(C)c1)C(=O)C(c1ccccc1)N1CCSCC1` (configuration not stated), the INHIBITION is reported as 0.21%. `Cn1c2ncccc2c(=O)n1CC(=O)NCCC1=CCCCC1`: the INHIBITION is given as 54.49%.

Turning to `CCS(=O)(=O)N1Cc2ncn(CC3CC3)c2C(COC)C1` (configuration not stated), the INHIBITION came to 26.19%.

`CCc1[nH]ncc1C(=O)N1CCN(c2nc(C)cc(OC)n2)CC1`: the INHIBITION is 51.83%. Turning to `COCCN(C)Cc1cc(Cl)ccc1OCC(O)CN1CCCCCC1` (configuration not stated), the INHIBITION came to -55.56%.

As for `C[C@@H]1C[C@@H]2CCN(Cc3ccccn3)C[C@H]2O1`, the INHIBITION came to 2.98%.

Turning to `c1ccc(CCN2CCCC(c3ccnc4nccn34)C2)cc1` (configuration not stated), the INHIBITION is on record as 32.74%. The same measure for `Cc1cccc(N2CCN(CCC(=O)NCc3cnc(C)cn3)CC2)c1`: -39.01%; for `Cc1ccn2ncc(C(=O)N3CCCC(n4cccn4)C3)c2n1` (configuration not stated): 5.52%. For the compound `NC(=O)COc1ccc(CN2CCC(O)(CN3CCCCC3)C2)cc1Cl` (configuration not stated), the INHIBITION stood at -32.93%. The same measure for `O=C(NCCN1CCOCC1)c1ccc(-c2ccccc2)[nH]c1=O`: 40.47%; for `CCCN1CCCn2nc(CNS(=O)(=O)c3cccc(F)c3)cc2C1`: 39.28%; for `Cn1cc(C2CCCN2C(=O)Cc2n[nH]c3ccccc23)cn1` (configuration not stated): 63.95%. For the compound `Cc1cc(C2CCC2)nc(NCCC23CCCN2CCC3)n1`, the INHIBITION was -44.93%. For the compound `COCCCN1CC2(CCN(Cc3cc(C(C)C)no3)CC2)CC1=O`, the INHIBITION is -9.78%. On to `COc1c(CNC2CCCc3ccccc32)c(C(C)C)nn1C` (configuration not stated), for which the INHIBITION is on record as 69.22%. On to `Cc1ccc(C)n1-c1ccc(C(=O)NCCNc2ncccn2)cc1`, for which the INHIBITION is reported as 1.61%.

With `CC(=O)N1CCO[C@@H]2CN(S(=O)(=O)c3ccc(C)cc3)CC[C@@H]2C1`, the INHIBITION stood at -24.35%.

Take `COc1ccc(CS(=O)(=O)CC(=O)NCc2ccccc2F)cc1F`: the INHIBITION is 6.13%. On to `CCOc1ccc(S(=O)(=O)N(C)Cc2cnn(CC)c2)cc1`, for which the INHIBITION stood at -44.7%. With `CCN1CCC(CC(=O)NCc2nc(C)cc(C)n2)CC1`, the INHIBITION stood at -28.09%.

Take `Cc1cc(NC(=O)N2CCOC(C(N)=O)C2)ccc1Br` (configuration not stated): the INHIBITION was 29.89%. With `Cc1nc2c(c(N3CCC4(CCCNC4=O)C3)n1)CCC2` (configuration not stated), the INHIBITION came out at 27.85%. The same measure for `Cc1ccc2cc(CN(C)Cc3nccs3)c(=O)[nH]c2c1`: -0.38%; for `Cc1nc(CN2CCO[C@H]3[C@@H](Oc4ccccn4)CC[C@@H]32)cs1`: 27.9%. For `CN(CCCNC(=O)c1ccccc1F)CC(F)(F)F`, the INHIBITION is listed as 66.74%. Take `Cc1cccc(CNC(Cc2ccsc2)c2nc(C)c(C)s2)n1` (configuration not stated): the INHIBITION came to 8.75%. The same measure for `CNS(=O)(=O)c1ccc(C(=O)NCCNc2ncccn2)cc1`: -75.02%. As to `CC(=O)N1CCN(C(=O)C2CCN(c3cccnn3)C2)CC1` (configuration not stated), the INHIBITION is recorded as -4.8%. For `O=C(CC1CCc2ccccc21)NC1(C(=O)O)CCOCC1` (configuration not stated), the INHIBITION was 0.54%. Consider `CCn1ccnc1CN1CCN(c2ncnc3ccsc23)CC1C` (configuration not stated), for which the INHIBITION is -115.54%. As for `Cc1cc(OCC(=O)N2CCCC(c3noc(C)n3)C2)no1` (configuration not stated), the INHIBITION was found to be 6.3%. With `Cc1ccsc1C(=O)N1CCc2ncc(CN(C)C)n2CC1`, the INHIBITION was found to be 23.59%. Regarding `CC(C)NC(=O)[C@@]12CCO[C@@H]1CCN(Cc1ccco1)C2`, the INHIBITION was 16.63%. Regarding `Cc1c(C2=NS(=O)(=O)N(C)C(C(=O)Nc3ccc(Br)cc3)=C2)cnn1C`, the INHIBITION was determined as 22.84%.

On to `COc1cccn(Cc2nnc(-c3cccc(F)c3)o2)c1=O`, for which the INHIBITION is 25.02%.

In the case of `O=C(c1ccc(F)cc1Cl)N1CCC(Nc2cccnn2)CC1`, the INHIBITION is listed as 8.37%. As to `O=c1c(S(=O)(=O)N2CCCC2)cccn1Cc1ccccc1Cl`, the INHIBITION stood at 52.89%. In the case of `O=C(CSc1nnc[nH]1)NCc1sccc1Br`, the INHIBITION is recorded as 32.1%. Regarding `O=C1CCC2(CCCN(CCc3ccccc3)C2)N1Cc1cccnc1` (configuration not stated), the INHIBITION amounted to 42.18%. `Cc1nnc(CN2CCCC2c2ccc(Cl)c(Cl)c2)o1` (configuration not stated): the INHIBITION was -107.58%. For the compound `CC(C)CN(C)Cc1nc2c(cnn2C)c(=O)[nH]1`, the INHIBITION came to -29.44%. For `Fc1cccc(-c2nc(CN3CCOC(Cn4cncn4)C3)co2)c1` (configuration not stated), the INHIBITION worked out at 16.51%. On to `Cc1cc(NC(=O)C(C#N)Cc2cnn(C)c2C)no1` (configuration not stated), for which the INHIBITION is -11.32%. Next, `CCn1cc(CNCC(c2ccc(C)s2)N2CCOCC2)cn1` (configuration not stated): 8.33%.

For the compound `CCN1CCN(S(=O)(=O)N2CCc3ccccc3C2)[C@H]2CS(=O)(=O)C[C@H]21`, the INHIBITION is on record as 25.37%.

`CC(C)c1nn(C)c(N(C)C)c1CNCC(O)c1ccccc1F` (configuration not stated): the INHIBITION is given as 78.51%. As for `O=C(O)c1cc(S(=O)(=O)Nc2ccc(F)cc2F)cc2c1OCCO2`, the INHIBITION is on record as -29.54%. For the compound `CC(C)(C)C(=O)NCCNCc1ccc(Cl)c2cccnc12`, the INHIBITION is -53.16%. For the compound `COc1c(CNC(C)C(=O)NC2CCCC2)c(C(C)C)nn1C` (configuration not stated), the INHIBITION is listed as 3.59%. `COCc1ccc(C(=O)NS(=O)(=O)c2ccc3c(c2)CCC(=O)N3)cc1`: the INHIBITION was 24.36%. Next, `CC(Cn1cccn1)NC(=O)NCCCN1CCCCCC1=O` (configuration not stated): 48.37%.

Turning to `CN(C)[C@@H]1C[C@@H](CO)N(C(=O)Nc2cccc(F)c2F)C1`, the INHIBITION is reported as -57.1%. The same measure for `Cc1occc1C(=O)N1CCC(C(O)c2ccc(Cl)cc2)CC1` (configuration not stated): 59.03%. As to `CCc1cc(N2CCC(n3cc(C(=O)NCC(C)C)nn3)CC2)ncn1`, the INHIBITION is listed as -71.68%. Consider `O=C(c1ccc2c(c1)OCO2)N1CCCC(n2ccnc2)C1` (configuration not stated), for which the INHIBITION was -0.05%. Regarding `CN(C)c1nc(NCCc2cnccn2)ncc1F`, the INHIBITION worked out at 44.19%. Next, `Cc1cccc(CNC[C@H]2Cn3ccnc3CO2)n1`: 9.42%; `Cc1cc(C(F)(F)F)cc(N2C[C@@H](CN(C)CCO)[C@@H](CO)C2)n1`: 50.97%.

As to `CC(=O)N1CCC2(CC1)NC(=O)[C@H]1CN(Cc3cccnc3)C[C@H]12`, the INHIBITION is 56.76%. Take `Cc1cnc2c(S(=O)(=O)NCC3CCOC3)cccc2c1` (configuration not stated): the INHIBITION is listed as 1.61%. On to `O=C(Cc1ccc(F)cc1)N1CCn2cc(Cn3cncn3)nc2C1`, for which the INHIBITION is on record as 37.2%.

For `Cc1cc(CN2CCC(CNS(=O)(=O)c3ccc(Br)s3)CC2)c(C)o1`, the INHIBITION is on record as 23.96%.

In the case of `CS(=O)(=O)c1nccn1Cc1ccncc1`, the INHIBITION was -52.32%. Turning to `COc1ccnc(N2C[C@H]3CC[C@@H](C2)N(CC2CCC2)C3=O)n1`, the INHIBITION is reported as -24.7%.

For `O=C(Cn1ccc(=O)[nH]c1=O)NCc1cccnc1OCC(F)(F)F`, the INHIBITION is 51.76%. Turning to `Cc1nn(C)c(N2CCOCC2)c1CNCc1ccnc(N(C)C)c1`, the INHIBITION was 17.11%. Regarding `Cc1[nH]/c(=N\C(=O)c2csc(NC3CCCC3)n2)sc1C`, the INHIBITION is 34.93%. As for `COc1ccccc1-n1nc(CC(C)C)nc1Cc1nnc(N)s1`, the INHIBITION is recorded as -28.44%.

For the compound `N#Cc1cccc(N2CCC3(CCC(=O)N(CCCO)C3)CC2)n1`, the INHIBITION is on record as 58.18%. Next, `Cc1cnc(N2CCC3(CC(=O)N(Cc4csc(C)n4)C3)C2)nc1` (configuration not stated): 25.43%; `Cc1cc(CNCc2c(C)nn(C)c2N2CCOCC2)no1`: 65.77%; `Cc1cc(C)c2cc(CNC3CCCCC3)c3nn(C)c(=O)n3c2c1`: 14.26%. Turning to `O=C(Nc1nccs1)C1CCCN1Cc1ccccn1` (configuration not stated), the INHIBITION worked out at 12.47%. `N[C@@H]1CCC[C@@H](Oc2ccc(F)cc2Oc2cccc(F)c2)[C@@H]1O`: the INHIBITION worked out at 35.73%.

Turning to `COc1ccc(CNC(=O)NCCc2csc(C)n2)cn1`, the INHIBITION came out at -33.61%. Next, `Cc1nn(C2CCS(=O)(=O)C2)c(O)c1Cc1ccccc1Cl` (configuration not stated): -0.89%; `CCN(CC)C1(Cc2cc(CC(C)C)on2)COC1`: 32.59%; `CCCn1nc2c(cc1=O)CN(Cc1cc(C)on1)CC2`: -1.79%. Next, `CCCn1cc(-c2cc(-c3ccoc3)c(C#N)c(N)n2)c(C)n1`: 61.28%. The same measure for `COC(=O)[C@@H]1Cc2ncn(C)c2CN1S(=O)(=O)c1ccc(Cl)cc1`: 57.85%. As to `COc1c(Br)c(C(=O)NC2CCCC2)nn1C`, the INHIBITION stood at 32.75%. The same measure for `Cc1nc(CO[C@H]2CN(Cc3cccs3)[C@@H]3COC[C@H]23)cs1`: 56.76%; for `Cc1n[nH]c(C2CN(CC(=O)NCc3cccs3)CCO2)n1` (configuration not stated): 34.42%. As for `CCOc1ncccc1C(=O)N1CCCC(n2nc(C)nc2C)C1` (configuration not stated), the INHIBITION was 20.44%. Consider `CCC(=O)N1CCC(Oc2ccc(C(=O)NCCN(C)C)cc2Cl)CC1`, for which the INHIBITION stood at 51.96%. On to `O=c1c2sccc2nc2n1CCN(Cc1ccccc1C(F)(F)F)CC2`, for which the INHIBITION is 26.56%. With `CCCS(=O)(=O)N1CCC2(CC1)CCn1c(-c3cnn(C)c3)cnc12`, the INHIBITION was determined as 18.05%.

For the compound `Cc1ccc(S(=O)(=O)N[C@H](CO)C(C)C)cc1N(C)C`, the INHIBITION is given as -94.5%.

In the case of `O=C(COc1coc(CN2CCCCC2)cc1=O)NCc1ccccc1`, the INHIBITION turned out to be -11.78%. As to `Cc1occc1-c1nc(NC2CCCC2)ncc1-c1ccccn1`, the INHIBITION is 11.97%. On to `Cc1cc(N2CCC(O)(CN(C)C(=O)CCN)CC2)c2cnccc2n1`, for which the INHIBITION was 57.47%. For the compound `COc1ccc(C(=O)N(Cc2cnn(C)c2)C(C)C)cc1OC(F)F`, the INHIBITION is recorded as 60.09%.

With `Cc1cnn(CC2CCCN2C(=O)c2ccc(C(N)=O)cn2)c1` (configuration not stated), the INHIBITION was 40.29%. With `Cc1nn(C)c(C)c1C1CCCN1Cc1cccc(C(N)=O)c1` (configuration not stated), the INHIBITION is reported as 15.91%. For the compound `Cc1nc2c(c(NCC3Cc4ccccc4CN3C)n1)CCNCC2` (configuration not stated), the INHIBITION is reported as 43.44%.

Values taken from ChEMBL document CHEMBL4513216, “Probing the Open Global Health Chemical Diversity Library for Multistage-Active Starting Points for Next-Generation Antimalarials” (ACS Infect Dis, 2020).
